Only some compounds are listed: those with a hit (about 4.9% of all), similar ones and a draw of the others.
NLRP3 yeast inh = NALP3 inflammasome inhibitors in reconstituted yeast, primary screen, luminescence, uHTS; Yeast reconstituted NLRP3/ASC/caspase-1, beta-gal luminescence, 24 h; inhibition, % at 10 µM; hit rate 0.39% among 330,000; AID 2825, 2010;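 active = inhibition of 50% or more; inactive = inhibition below 50%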
SKKanGAS inh = S. pyogenes SKKanGAS growth inhibitors in kanamycin, primary screen, streptokinase expression inhibitor project, SKKanGAS strain, BacTiter-Glo luminescence | AID 1662, 2009 | hit rate 1.3% among 300,000 | inhibition, % at 7.5 µM | 6 h;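 active = mean replicate score, as percent of positive control median, at least 50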;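 note: strain carries kanamycin resistance gene driven by streptokinase promoter and grows in 40 µg/ml kanamycin; loss of luminescence reflects streptokinase promoter inhibition or plain growth inhibition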
tim10-1 inh = growth inhibitors of tim10-1 mutant yeast, primary screen, luminescence, uHTS; inhibition, % at 20 µM; S. cerevisiae tim10-1 ts strain growth, BacTiter-Glo, 24 h; AID 463190, 2010; hit rate 2.2% among 330,000;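 active = inhibition of at least 40%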;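 note: mutant grown at 25 °C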
TIM10 inh = growth inhibitors of isogenic TIM10 control yeast, primary screen, counter-screen for tim10-1 yeast inhibitor project, luminescence, uHTS. S. cerevisiae TIM10 strain growth, BacTiter-Glo luminescence, 24 h. inhibition, % at 10 µM. hit rate 1.4% among 330,000;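 active = inhibition of 40% or more at the single tested concentration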;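 note: wild-type TIM10 isogenic control strain grown at permissive 25 °C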
NALP1 yeast inh = NALP1 inflammasome inhibitors in reconstituted yeast, colorimetric, S. cerevisiae, triplicate retest; S. cerevisiae NALP1/ASC/caspase-1 growth, X-gal OD620, 72 h; inhibition, % at 10 µM; hit rate 0.61% among 280,000; in the data active = inhibition mostly above about 24%, no sharp cut-off; inactive = mostly below about 32%
tim23-1 inh = growth inhibitors of tim23-1 mutant yeast, primary screen, luminescence, uHTS; S. cerevisiae tim23-1 growth, BacTiter-Glo luminescence, 24 h; inhibition, % at 20 µM; hit rate 1.3% among 330,000;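 active = growth inhibition of the mutant yeast at or above 50%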;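 note: temperature-sensitive mutant grown at 25 °C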
tim10-1 conf = growth inhibitors of tim10-1 mutant yeast, confirmation, single concentration, luminescence, S. cerevisiae; S. cerevisiae tim10-1 ts strain growth, BacTiter-Glo, 24 h; AID 463213, 2010; inhibition, % at 20 µM; shares compounds with tim10-1 inh; hit rate 56% among 7,400;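 active = inhibition of yeast growth at or above a set limit in either of two repeat tests at 20 µM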;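 note: tim10-1 mutant grown at permissive 25 °C to find synthetic lethal compounds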
Hits are given with their value; i = inactive; nt = no result given; ! = not confirmed by another sample.

SMILES	NLRP3 yeast inh	SKKanGAS inh	tim10-1 inh	TIM10 inh	NALP1 yeast inh	tim23-1 inh	tim10-1 conf
Cc1ccnc(SCCn2c(N3CCC(C)CC3)nc3c2c(=O)n(C)c(=O)n3C)n1	i	i	45	i	nt	i	i
CC1CCc2c(sc(NC(=O)CSc3nc(N)cc(=O)[nH]3)c2C(N)=O)C1 (stereo not given)	i	nt	i	i	nt	i	nt
O=C(Cn1cnc2c(nnn2Cc2ccccc2F)c1=O)N1CCN(c2ccccc2)CC1	i	i	i	i	i	i	nt
COCCN(C(=O)CNC(=O)c1ccco1)C(C(=O)NC1CCCC1)c1cccc(OC)c1 (stereo not given)	i	i	i	i	i	i	nt
O=C1CCC(=O)N1N1C(=O)C2C3c4ccccc4C(c4ccccc43)C2C1=O (stereo not given)	i	i	i	i	i	i	nt
COC(=O)c1c(Cc2ccccc2Cl)c[nH]c1C	i	i	41	i	i	i	i
CN(C)S(=O)(=O)N1CCN(CC(O)COc2ccc3cc(Br)ccc3c2)CC1 (stereo not given)	i	i	i	i	i	i	nt
CCc1cc(C)cc(OCCOc2ccccc2/C=N/NC(C)=O)c1	i	i	i	i	i	i	nt
CC(C)(C)c1ccc(COn2c(=O)c(-c3ccco3)[n+]([O-])c3ccccc32)cc1	i	i	49.7	i	i	i	i
Cc1ccc(-n2nnnc2SCC(=O)N2CCc3ccccc3C2)c(C)c1	i	i	44	i	i	i	32
Nc1c(Cl)c(Cl)nc(C(=O)N/N=C/c2ccco2)c1Cl	i	i	i	i	i	i	nt
Cc1cc2nc(-c3ccc[nH]c3=O)n(Cc3ccc(F)cc3)c2cc1C	i	i	i	i	i	i	nt
O=C(COc1ccc(Cl)cc1)N1CCN(C(=O)c2ccccc2F)CC1	i	i	i	i	i	i	nt
CC1(C)CN=c2s/c(=C\c3ccc(Cl)cc3)c(=O)n2C1	i	i	41	i	i	i	i
O=C(C1CCC1)N1CCc2cc(S(=O)(=O)N3CCCCC3)ccc21	i	i	i	i	i	i	nt
CCCC(=O)C1=C(O)C(C(=O)OC)C(C)(C)CC1=Nc1ccc(C)cc1 (stereo not given)	i	i	i	i	i	i	nt
COc1ccccc1NC(=O)Nc1c(C)nn(C)c1C	i	i	i	i	i	i	nt
Cc1nc2c(Br)c(C)nn2c2c1CCC2	i	i	48	i	i	i	i
C=C1CCC[C@]2(C)C[C@H]3OC(=O)C(CN4CCOCC4)[C@H]3C[C@@H]12 (stereo not given in full)	i	i	51	i	i	i	46
O=C(COc1ccccc1Cl)N1CCN(c2ccc([N+](=O)[O-])c(N3CCCCC3)c2)CC1	i	i	i	i	i	i	nt
O=C(c1ccc2c(c1)OCCO2)N1CCN(Cc2c(F)cccc2Cl)CC1	i	nt	i	i	nt	i	nt
CCc1ccc(C2NC(=S)NC3=C2C(=O)N(c2ccccc2OC)C(c2ccc(CC)cc2)N3)cc1 (stereo not given)	i	i	i	i	i	i	nt
CCOc1cc(-c2nc(C)c(C(C)=O)n2O)ccc1OCC(=O)Nc1ccccc1	i	i	i	i	i	i	nt
Cc1c(C(=O)Nc2nonc2-c2ccc(F)cc2)oc2ccc(F)cc12	i	57	44	i	i	i	i
Cc1ccc(C)c(N2CCN(C(=O)C(Cc3ccccc3)n3cccc3)CC2)c1 (stereo not given)	i	i	i	i	i	i	nt
SMILES	NLRP3 yeast inh	SKKanGAS inh	tim10-1 inh	TIM10 inh	NALP1 yeast inh	tim23-1 inh	tim10-1 conf
Cc1cc(Cl)ccc1OC(C)C(=O)N1CCCN(C(=O)C(C)Oc2ccc(Cl)cc2C)CC1 (stereo not given)	i	i	44	i	i	i	i
O=C(C1CCCN(S(=O)(=O)c2cccc3nsnc23)C1)N1CCc2ccccc21 (stereo not given)	i	i	41	i	i	i	37
Cc1oc(-c2ccccc2)nc1CS(=O)CC(=O)NC1CCCC1 (stereo not given)	i	i	i	i	i	i	nt
COc1cccc(-c2nn(-c3ccccc3)cc2CN(C)C(C)c2ccncn2)c1 (stereo not given)	i	i	43.8	i	i	i	i
COc1ccc(/C=C/C(=O)c2ccccc2)c(OC)c1	i	i	44	i	i	i	i
COC(=O)c1cccc(NC(=O)c2cnn(C)c2)c1	i	i	i	i	nt	i	nt
Cc1ccccc1NS(=O)(=O)c1cc(C(=O)N2CCc3ccccc3C2)ccc1C	i	i	42	i	i	i	33
CCOc1ccc(-n2ccnc(SCC(=O)Nc3ccc(OC)cc3OC)c2=O)cc1	i	i	i	i	nt	i	nt
Cc1cc(C)c(C(=O)/C=C/c2cccs2)c(=O)[nH]1	i	i	i	i	i	i	nt
COc1cc(/C=C/C(=O)NCC2CCCCC2)cc(OC)c1OC	i	i	i	i	i	i	nt
Cc1ccc(Cl)cc1NC(=O)COC(=O)C12CC3CC(CC(C3)C1)C2	i	i	47!	i	i	i	33
COc1ccc(-n2c(Cc3cccn3C)nnc2SCC(=O)Nc2ccc(Cl)cc2)cc1	i	i	41.8	i	i	i	i
O=C(Oc1c(CN2CCOCC2)cc(Cl)c2cccnc12)c1ccccc1	i	i	51	i	i	i	i
COc1ccc(-c2c(-c3cc(OC)cc(OC)c3)n(C)c3ccc(-c4ccc(N(C)C)nc4)cc23)cc1	i	nt	i	i	nt	i	nt
O=c1c2ccccc2nnn1CSc1ccc2c(c1)OCCO2	i	i	41.8	i	i	i	35.2
COc1ccc(NC(=O)N(CCC(C)C)C(C)c2ccccn2)c(OC)c1 (stereo not given)	i	i	41.2	i	i	i	i
CCOC(=O)c1ccc(NC(=S)NCCc2ccccc2F)cc1	i	i	40	i	i	i	i
Cc1ccc(S(=O)(=O)c2nc(S(C)(=O)=O)sc2N2CCCCC2C)cc1 (stereo not given)	i	i	42	i	i	i	43
CCN1C(=O)c2ccc(C(=O)Nc3ccc4c(c3)OCO4)cc2C1=O	i	i	i	i	i	i	nt
c1ccc(Nc2cccc(Nc3ccccc3)c2)cc1	i	i	54	i	i	i	76
CC[N+]1(C)[C@@H]2CC[C@H]1CC(OC(=O)[C@H]1CCC(C(=O)OC3C[C@H]4CC[C@@H](C3)[N+]4(C)CC)(c3ccccc3)c3ccccc31)C2 (stereo not given in full)	i	nt	i	i	nt	i	nt
COc1cc(C2(c3ccc(O)c(OC)c3)C(=O)Nc3c(C)cc(Br)cc32)ccc1O	i	i	i	i	nt	i	nt
Cc1ccc(F)cc1NC(=S)NCCc1ccccc1	i	i	45	i	nt	i	i
COc1ccc(-c2nnc(SCC(=O)N3CCc4ccccc4C3)o2)cc1	i	i	43	i	i	i	i

Compound activity as filed in PubChem BioAssay.
